Compounds with a hit are over-represented: about 2.4% of the library has one in this group of screens.
PREPL inhibitor = PREPL enzyme inhibitors, primary screen, biochemical, fluorescence polarization. inhibition, % at 5.96 µM. recombinant PREPL, fluorescence polarization activity-based probe. hit rate 0.68% among 320,000. AID 2751, 2010. Prolyl endopeptidase-like (Homo sapiens), Q4J6C6; in the data active = inhibition above about 43%;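 note: 0% = enzyme with DMSO and 100% = wells lacking enzyme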
PP1 inh = PP1-alpha phosphatase inhibitors, primary screen, counter-screen for PP5 inhibitor project, biochemical, fluorescence, OMFP substrate, single point. Serine/threonine-protein phosphatase PP1-alpha catalytic subunit (Homo sapiens), P62136. purified PP1alpha. inhibition, % at 6.7 µM. hit rate 0.9% among 320,000. AID 2235, 2010;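 active = inhibition above the mean inhibition of all tested compounds plus 3 SD, computed separately for each screening campaign, cut at about 15% in these data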
Target sequence (P62136 whole entry, looked up): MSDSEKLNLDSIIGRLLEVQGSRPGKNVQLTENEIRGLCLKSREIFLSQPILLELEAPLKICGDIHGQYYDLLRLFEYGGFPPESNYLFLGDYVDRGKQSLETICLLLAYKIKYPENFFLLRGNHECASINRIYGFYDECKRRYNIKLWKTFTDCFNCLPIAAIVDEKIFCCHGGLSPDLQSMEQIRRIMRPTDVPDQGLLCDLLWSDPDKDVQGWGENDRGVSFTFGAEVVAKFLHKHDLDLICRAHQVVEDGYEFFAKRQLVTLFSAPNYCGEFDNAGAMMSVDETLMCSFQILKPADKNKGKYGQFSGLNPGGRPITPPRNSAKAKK
Rpn11 block = Rpn11 (PSMD14) deubiquitinase inhibitors, primary screen, biochemical, fluorescence polarization, uHTS. human 26S proteasome, Ub4-pepOG fluorescence polarization; 20S core pre-blocked with epoxomicin. inhibition, % at 20 µM. hit rate 0.59% among 360,000. AID 588493, 2011;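 active = inhibition at 20 µM, scaled to each plate's controls, above about 33%, limit read from the data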
Target sequence (O00487 whole entry, looked up): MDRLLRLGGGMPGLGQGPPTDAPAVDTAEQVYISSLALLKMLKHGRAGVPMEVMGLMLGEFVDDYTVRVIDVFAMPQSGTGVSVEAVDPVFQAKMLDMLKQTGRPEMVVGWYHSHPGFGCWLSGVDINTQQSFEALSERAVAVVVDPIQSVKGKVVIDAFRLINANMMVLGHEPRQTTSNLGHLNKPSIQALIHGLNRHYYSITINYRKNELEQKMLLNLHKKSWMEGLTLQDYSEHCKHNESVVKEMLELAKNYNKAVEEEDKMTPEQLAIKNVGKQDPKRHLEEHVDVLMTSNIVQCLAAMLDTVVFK
NadD block = inhibitors of S. aureus NadD, primary screen, biochemical, colorimetric, uHTS | AID 602399, 2012 | inhibition, % at 20 µM | purified NadD enzyme, colorimetric absorbance read-out | Nicotinate-nucleotide adenylyltransferase NadD (Staphylococcus aureus N315) | hit rate 0.78% among 360,000; in the data active = inhibition above about 26%
PP5 primary = PP5 phosphatase inhibitors, primary screen, biochemical, fluorescence | inhibition, % at 6.7 µM | AID 1987, 2009 | hit rate 0.18% among 320,000 | purified PP5c, OMFP substrate fluorescence;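 active = inhibition above the campaign's mean inhibition across all tested compounds plus 3 SD, cut at about 9.5% in these data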;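 note: 0% = DMSO only and 100% = 100 µM cantharidin control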
Active calls of the source: *; / = no result given.

SMILES | PREPL inhibitor | PP1 inh | Rpn11 block | NadD block | PP5 primary
CC(C)(C)c1ccc(C(=O)NNC(=O)c2cccc(Br)c2)cc1 | 6.6 | 0.8 | 1.4 | -7.2 | 0.7
O=C(CC1OC(=O)c2ccccc21)Nc1cccc(S(=O)(=O)N2CCCCCC2)c1 (centres undefined) | 5.6 | -0.6 | 7.1 | -3.9 | 0.7
O=c1c2c(nc3c(-c4cccc5ccccc45)c[nH]n13)CCC2 | 20.8 | 16.9* | -2.2 | 6.6 | -1.6
CCOC(=O)c1sc2nc(CC(=O)OC)nc(N3CCN(c4ccc(OC)cc4)CC3)c2c1C | 48.1* | -0.1 | 10.9 | 6.7 | -1.0
CCCc1cc(=O)[nH]c(SCC(=O)N(CC)c2c(N)n(Cc3ccccc3)c(=O)[nH]c2=O)n1 | 8.9 | -0.2 | 4.7 | 0.8 | 0.5
CC(C)(C)OC(=O)N1CCC(c2cc(=O)n3[nH]cc(C(=O)Nc4ccc(F)c(Cl)c4)c3n2)CC1 | -1.1 | 1.9 | 5.1 | 22.4 | 1.2
Cc1ccc(SCc2nc3ccccc3n2CC(=O)Nc2c(C)cccc2C)cc1 | 5.7 | 16.0* | 15.5 | 6.4 | 1.2
COc1ccc(COc2cc(-c3cccc(OC)c3)nc3ccc(NC(=O)c4ccc(OC)cc4)cc23)cc1 | -11.2 | 2.9 | 1.3 | 24.8 | -1.1
O=C(NC(NC(=S)Nc1ccc(Cl)cc1Cl)C(Cl)(Cl)Cl)c1cccc([N+](=O)[O-])c1 (centres undefined) | -4.5 | 15.4* | 5.2 | 0.6 | 3.2
CCCCC(=O)NC(c1ccccc1OC)c1ccc2cccnc2c1O (centres undefined) | 12.4 | 15.3* | 13.1 | 4.8 | 3.7
COc1ccc(-c2nc(SCc3ccccc3)n(S(C)(=O)=O)n2)cc1 | -4.5 | 1.5 | 4.0 | -6.8 | 11.4*
COc1ccc(/C=C2/SC(=S)N(c3ccc(S(=O)(=O)Nc4nccs4)cc3)C2=O)cc1 | 24.1 | 10.4 | 33.8 | 56.0* | 4.8
CCS(=O)(=O)c1ccc(N=Nc2ccc(O)c3ncccc23)c(OC)c1 | / | / | 49.8* | 17.5 | /
Cc1ccc(NC(=O)C2=NNC(=O)CC2)cc1S(=O)(=O)Nc1ccc(SC(F)F)cc1 | 3.8 | -0.1 | 0.5 | -4.7 | 1.3
COc1ccc(C2C/C(=N\O)C(C)(C)O2)cc1 (centres undefined) | 2.0 | 17.1* | 5.0 | -2.7 | -0.6
N#Cc1c(NCCN)nc(NCc2ccccc2)c2c1CCN(Cc1ccccc1)C2 | / | / | 4.1 | 30.5* | /
COc1cc(-c2ccc3oc(-c4ccsc4)cc(=O)c3c2)cc(OC)c1OC | -5.0 | / | 17.6 | -14.7 | /
Cc1ccc(C)c(N2CCN(C(=O)CCc3nc(-c4ccc(F)cc4)no3)CC2)c1 | / | / | 1.5 | 1.8 | /
Cc1cc(Br)ccc1NC(=O)c1sc2ncnc(N3CCN(c4ccccn4)CC3)c2c1C | 10.3 | -4.8 | 2.4 | 30.1* | 1.9
O=C(COc1ccc2c(-c3ccccc3)cc(=O)oc2c1)N1C[C@H]2C[C@@H](C1)c1cccc(=O)n1C2 | / | / | 6.3 | 7.0 | /
CSc1ncnc2c1ncn2CCCNCc1ccccn1 | / | / | -5.6 | -1.6 | /
C/C(=N/Nc1ccnc2cc(Cl)ccc12)c1ccc(N)cc1 | 37.5 | 16.9* | 8.7 | 17.0 | 0.3
COC(=O)/C=C1\SC(=NC(=O)c2ccc(-c3ccccc3)cc2)NC1=O | 9.2 | / | 10.2 | 31.3* | /
CCOC(=O)c1sc2nc(SCC#N)n(CCCN3CCCC3=O)c(=O)c2c1C | -3.1 | -1.8 | 4.8 | 6.8 | 4.3
Nc1ccc2cc3[nH]c4cc(N)ccc4c3nc2c1 | / | / | -219.4 | 54.0* | /
SMILES | PREPL inhibitor | PP1 inh | Rpn11 block | NadD block | PP5 primary
CC(=O)Nc1ccc(NC(=O)COc2ccc(-c3ccc(C#N)cc3)cc2)cc1 | 2.2 | 16.6* | -1.0 | -5.9 | -2.2
COc1cn(-c2ccccc2)nc1C(=O)OCC(=O)Nc1ccc(C)c(C)c1 | 18.7 | 3.4 | 1.2 | -1.5 | -1.0
O=C(COc1ccccc1[N+](=O)[O-])N/N=C/c1ccc(OC(=O)c2ccco2)cc1 | 62.1* | 2.8 | -2.3 | -12.1 | 0.7
COC(=O)C1=C(C)NC(=O)/C1=C\c1cc(C)n(-c2cccc(C)c2)c1C | 15.8 | 1.0 | 9.8 | 32.3* | 4.2
O=C(O)COc1ccccc1C(Nc1cccnc1)c1cc(Cl)c2cccnc2c1O (centres undefined) | / | / | 17.0 | 37.2* | /
O=C(Nc1ccc(N2CCOCC2)cc1)c1ccc(COc2ccccc2)cc1 | 12.0 | 16.2* | 2.4 | 2.4 | 0.7
O=C(O)CCn1cc(C2CC(c3ccccc3)=NN2c2ccccc2)c(-c2ccccc2)n1 (centres undefined) | 9.3 | 15.2* | -2.4 | 4.0 | 6.3
CCN(CC(=O)NCc1cccs1)C(=O)c1ccc(S(=O)(=O)Nc2ccccc2C)cc1 | -1.3 | -1.0 | 8.2 | -4.1 | -1.0
O=C1/C(=C\c2ccccn2)SC(=S)N1c1ccc(S(=O)(=O)Nc2nccs2)cc1 | 12.7 | 6.7 | 4.7 | 44.0* | 1.8
O=C(O)COc1ccccc1C(Nc1ccccn1)c1cc(Cl)c2cccnc2c1O (centres undefined) | 2.9 | 5.8 | 18.7 | 37.8* | -1.7
COc1cc(/C=C2\SC(=Nc3ccc(Cl)c(C(=O)O)c3)NC2=O)c(Br)c(Br)c1O | / | / | / | 69.6* | /
Cc1nn(-c2ccccc2)c(C)c1/C=N/NC(=O)CSc1nnc(SCc2cccc3ccccc23)s1 | -19.5 | 16.1* | -1.8 | 20.7 | 1.6
COCCn1c(SCc2nc3ccccc3c(=O)[nH]2)nc2ccccc2c1=O | 0.1 | -5.3 | -6.2 | -2.6 | -3.6
Cc1cc(/C=C2\SC(=S)NC2=O)c(C)n1-c1cccc(O)c1 | 1.2 | 8.1 | / | 30.2* | 4.2
Nn1c(SCc2ccccc2)nc2ccccc21 | 0.4 | -0.8 | 5.1 | -5.0 | 1.0
COc1ccc(/C=C/C(=O)NC(=S)NNC(=O)c2c(-c3ccccc3)noc2C)cc1 | 8.8 | 17.2* | 22.8 | 19.2 | 4.4
CC1(c2cccc(Br)c2)NC(=O)N(CC(=O)N2CCc3ccccc32)C1=O (centres undefined) | -3.2 | -0.4 | -6.2 | -7.6 | 2.4
CSc1ccc(CCNS(=O)(=O)c2c(C)[nH]c(C)c2C(=O)N2CCCCC2)cc1 | 0.2 | -2.4 | -0.1 | -5.2 | 3.3
CC(OC(=O)c1ccc(F)c(S(=O)(=O)N2CCOCC2)c1)C(=O)NC1CCCC1 (centres undefined) | / | / | -7.7 | 5.9 | /
Cc1ccccc1NC(=O)CN1C(=O)S/C(=C\c2ccc(-c3cc(C(=O)O)ccc3C)o2)C1=O | / | / | 4.9 | 40.6* | /
O=C(c1cccc(C(F)(F)F)c1)N1CCC(O)(CS(=O)(=O)Cc2ccccc2)CC1 | 5.9 | -0.3 | 0.6 | -1.6 | 4.5
O=C(CCn1nnc2ccccc21)Nc1nnc(-c2ccccc2F)s1 | -4.0 | 16.7* | -1.9 | -6.6 | 3.0
CC(=O)Nc1nc(C)c(-c2csc(Nc3cccc([N+](=O)[O-])c3)n2)s1 | 22.2 | 11.2 | -1.8 | 26.5 | 3.8

Screens deposited in PubChem BioAssay by several laboratories.
